Our source for the Potency values is PubChem BioAssay (NCATS).

Results filed as inconclusive are left out. The source made the active and inactive calls. Calls come from the whole dose curve; as a rule, active = well fitted inhibition curve with a large enough effect; inconclusive = small, poorly fitted or top-dose-only effect; inactive = flat fitted curve, though single readings scatter. Numbered stars: 1 amine (or outer) side, 2 acyl side, 3 side chain; on linkers, the order of the positions; unused ones are H or OH. Bridge positions count the residues as written; N and C are the ends. Square brackets hold non-standard residues; d marks the D form. Peptide text beside a SMILES is read from it. I, II: the chains in the order shown. Actinocin(9to1) = Cc1c2oc3c(C)ccc(C(=O)[*:1])c3nc-2c(C(=O)[*:2])c(N)c1=O; NMeV = CN[C@H](C(=O)O)C(C)C; Sar = CNCC(=O)O

What all share (assay): qHTS profiling for inhibitors of Plasmodium falciparum proliferation (AID 504749); note: nearly all actives have a fitted effect of over 60% in size
Common to all, as to settings: P. falciparum in erythrocytes, SYBR Green DNA, 72 h; series mostly up to 28.7 µM

Experiment [1] deals with DIV14. The procedure, abridged:
(§1)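 Each compound contacts P. falciparum-infected red blood cells for 72 h at 37 C; lysis buffer (Tris, EDTA, saponin, Triton X, SYBR Green I) is added and fluorescence measured next morning; values normalized to controls.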

The test system of experiment [2] is DIV17. The procedure, abridged:
as §1

In experiment [3] the test system is DIV30. In a few lines:
as §1

For experiment [4], the system named is Dd2. The procedure, abridged:
as §1

In experiment [5] the test system is ECU. The procedure, abridged:
as §1

Experiment [6] has as its system FAB9. The procedure, abridged: as §1
Experiment [7] deals with GB4. In a few lines:
as §1

The subject of experiment [8] is HB3. In a few lines: as §1
In experiment [9] the test system is ICS. The procedure, abridged: as §1
The subject of experiment [10] is JCK. In a few lines: as §1
Potency is the fitted concentration of half-maximal effect.

As for `Cc1c(F)c(N2CCNC(C)C2)cc2c1c(=O)c(C(=O)O)cn2C1CC1` (stereo not drawn), the Potency result in [1], in experiment [2], in experiment [3], in [4], in experiment [5] and in experiment [6] was “inactive” throughout. Moreover, the Potency result in experiment [7], in experiment [8], in [9] and in experiment [10] was “inactive” throughout.
For the molecule `COc1ccc(/C=C/C(=O)c2ccc(OC)cc2OC)cc1`, the Potency in [1] is 10.7 µM (active); in [2], 16.9 µM (active); in [3] it was 12 µM (active); in experiment [4], 7.08 µM (active); in experiment [5], 8.91 µM (active); in [6], 8.91 µM (active). The Potency in [7] was 7.57 µM (active); in [8] it was 10 µM (active); in [9] it was 12.6 µM (active); in experiment [10] it was 8.91 µM (active).
As for `CCOC(=O)n1ccn(C)c1=S`, the Potency entry in experiment [1], in experiment [2], in experiment [3], in [4], in experiment [5] and in experiment [6] was “inactive” in each case. Besides, the Potency result in experiment [7], in experiment [8], in experiment [9] and in experiment [10] was “inactive” in each case.
Consider `Cc1ccnc(NS(=O)(=O)c2ccc(N)cc2)n1`, for which the Potency result in experiment [1], in [2], in [3], in experiment [4], in experiment [5] and in [6] was “inactive” throughout. For the same molecule, the Potency result in experiment [7], in experiment [8], in experiment [9] and in experiment [10] was “inactive” each time.
Turning to `COc1c2occc2c(OC)c2c(=O)cc(C)oc12`, the Potency entry in [1], in experiment [2], in experiment [3], in experiment [4], in experiment [5] and in experiment [6] was “inactive” in each case. For the same molecule, the Potency result in experiment [7], in experiment [8], in [9] and in [10] was “inactive” each time.
On to `CC(C)(CO)[C@@H](O)C(=O)NCCCO`, for which the Potency result in experiment [1], in experiment [2], in experiment [3], in experiment [4], in [5] and in experiment [6] was “inactive” throughout. Further, the Potency result in experiment [7], in experiment [8], in experiment [9] and in [10] was “inactive” in each case.
In the case of `CCCCCCc1ccc(O)cc1O`, the Potency result in [1], in experiment [2], in experiment [3], in [4], in experiment [5] and in experiment [6] was “inactive” in each case. The Potency result in experiment [7], in experiment [8], in [9] and in [10] was “inactive” throughout.
For `NC(=NCCCCCCN=C(N)/N=C(\N)Nc1ccc(Cl)cc1)/N=C(\N)Nc1ccc(Cl)cc1`, the Potency was 1.07 µM (active) in [1]; 1.07 µM (active) in [2]; 1.51 µM (active) in experiment [3]; 2 µM (active) in experiment [4]; 2.24 µM (active) in experiment [5]; 2 µM (active) in [6]. For the same molecule, the Potency was 1.07 µM (active) in experiment [7], 4.47 µM (active) in experiment [8], 0.355 µM (active) in experiment [9] and 3.98 µM (active) in experiment [10].
In the case of `CC(C)(C(=O)c1cccnc1)c1cccnc1`, the Potency entry in experiment [1], in experiment [2], in experiment [3], in experiment [4], in experiment [5] and in experiment [6] was “inactive” throughout. Further, the Potency result in [7], in experiment [8] and in experiment [9] was “inactive” each time. Further, the Potency in experiment [10] is 10 µM (active).
For the molecule `CCCCCCCCCCCCCCCC[N+](C)(C)CC`, the Potency in experiment [1] was 7.57 µM (active); in experiment [2], 7.57 µM (active); in [3], 5.36 µM (active); in [4], 6.31 µM (active); in experiment [5], 5.01 µM (active); in [6] it was 7.94 µM (active). Besides, the values for the Potency in experiment [7], in [8] and in experiment [9] were 3.79 µM (active), 7.08 µM (active) and 1.41 µM (active), respectively.
With `Nc1ccc(C(=O)O)cc1`, the Potency result in experiment [1], in experiment [2], in [3], in experiment [4], in experiment [5] and in experiment [6] was “inactive” each time. The Potency entry in experiment [7], in experiment [8], in experiment [9] and in experiment [10] was “inactive” throughout.
As to `O=C(O)CCCCC(=O)O`, the Potency entry in [1], in experiment [2], in [3], in experiment [4], in experiment [5] and in experiment [6] was “inactive” throughout. Further, the Potency entry in experiment [7], in experiment [8], in experiment [9] and in [10] was “inactive” throughout.
Consider `CN1C(CCl)Nc2cc(Cl)c(S(N)(=O)=O)cc2S1(=O)=O` (stereo not drawn), for which the Potency result in [1], in [2], in experiment [3], in [4], in experiment [5] and in experiment [6] was “inactive” in each case. Also, the Potency entry in experiment [7], in experiment [8], in experiment [9] and in experiment [10] was “inactive” in each case.
Consider `O=C1CCC(c2ccc(-n3ccnc3)cc2)=NN1`, for which the Potency result in experiment [1], in experiment [2], in experiment [3], in [4], in [5] and in experiment [6] was “inactive” each time. The Potency entry in [7], in experiment [8], in experiment [9] and in [10] was “inactive” throughout.
In the case of `CC(O)C(=O)O` (stereo not drawn), the Potency entry in [1], in [2], in [3], in experiment [4], in experiment [5] and in experiment [6] was “inactive” throughout. The Potency entry in experiment [7], in experiment [8], in [9] and in experiment [10] was “inactive” in each case.
For the molecule `CCN(CC)C(=O)N1CCN(C)CC1`, the Potency entry in experiment [1], in experiment [2], in experiment [3], in experiment [4], in experiment [5] and in [6] was “inactive” each time. For the same molecule, the Potency entry in [7], in experiment [8], in [9] and in experiment [10] was “inactive” throughout.
With `CC(=O)OCC(=O)NCCCOc1cccc(CN2CCCCC2)c1`, the Potency entry in experiment [1], in experiment [2], in [3], in [4], in [5] and in experiment [6] was “inactive” in each case. Also, the Potency entry in experiment [7], in [8], in experiment [9] and in experiment [10] was “inactive” throughout.
Turning to `O=c1ccc2ccccc2o1`, the Potency result in experiment [1], in experiment [2], in experiment [3], in experiment [4], in [5] and in experiment [6] was “inactive” throughout. In addition, the Potency result in [7], in experiment [8], in [9] and in [10] was “inactive” each time.
As to `O=C(Nc1ccc(Cl)c(Cl)c1)C1CC1`, the Potency entry in experiment [1], in [2], in experiment [3], in experiment [4], in experiment [5] and in experiment [6] was “inactive” in each case. Also, the Potency result in [7], in experiment [8], in [9] and in experiment [10] was “inactive” each time.
For the molecule `Cc1c2oc3c(C)ccc(C(=O)N[C@@H]4C(=O)N[C@H](C(C)C)C(=O)N5CCC[C@H]5C(=O)N(C)CC(=O)N(C)[C@@H](C(C)C)C(=O)O[C@@H]4C)c3nc-2c(C(=O)N[C@@H]2C(=O)N[C@H](C(C)C)C(=O)N3CCC[C@H]3C(=O)N(C)CC(=O)N(C)[C@@H](C(C)C)C(=O)O[C@@H]2C)c(N)c1=O` (I: T[dV]P[Sar][NMeV] / II: T[dV]P[Sar][NMeV]; ester I:1-I:C, II:1-II:C; linker I:N-II:N via Actinocin(9to1)), the Potency was 0.0038 µM (active) in experiment [1]; 0.0054 µM (active) in experiment [2]; 0.0076 µM (active) in experiment [3]; 0.0045 µM (active) in [4]; 0.0032 µM (active) in experiment [5]; 0.0112 µM (active) in experiment [6]. Besides, the Potency was 0.0048 µM (active) in experiment [7], 0.005 µM (active) in [8] and 0.0025 µM (active) in [9].
For `Cc1cc(N)c2cc(NC(=O)Nc3ccc4nc(C)cc(N)c4c3)ccc2n1`, the Potency in experiment [1] was 13.5 µM (active); in [2], 10.7 µM (active); in experiment [3] it was 6.01 µM (active); in [4], 0.891 µM (active); in experiment [5], 10 µM (active); in [6], 5.01 µM (active). Further, the Potency in experiment [7] was 7.57 µM (active); in experiment [8], 4.47 µM (active); in experiment [9], 5.01 µM (active); in experiment [10] it was 11.2 µM (active).
